# Experimental data as given in the supplement of paper PMC8728848.
# This is one part of a sample in which the strongest signals are shown more often than they occur.
# How the values were obtained:
# Experiment in all cases: glycan array binding signal (z-score within array); higher = stronger binding
# Conditions in all cases: glycan notation: IUPAC condensed, linker removed
# [1] = biological target: Fuc(a1-2)Gal(b1-3)GlcNAc(b1-2)Man(a1-3)[Fuc(a1-2)Gal(b1-3)GlcNAc(b1-2)Man(a1-6)]Man(b1-4)GlcNAc(b1-4)[Fuc(a1-6)]GlcNAc
# Summary of the method: (§1)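 Glycan array data came from 3228 arrays in the Consortium for Functional Glycomics database, and only arrays with an available protein sequence were kept. Glycan names were put into IUPAC-condensed notation, and columns mapping to the same glycan were averaged. The binding signal is a within-array Z-score, averaged across arrays of one protein sequence run at different concentrations or buffers and across linkers. A negative Z-score can be read as non-binding.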
# [2] = biological target: Fuc(a1-2)Gal(b1-4)GlcNAc(b1-3)Gal(b1-4)GlcNAc(b1-2)Man(a1-3)[Fuc(a1-2)Gal(b1-4)GlcNAc(b1-3)Gal(b1-4)GlcNAc(b1-2)Man(a1-6)]Man(b1-4)GlcNAc(b1-4)GlcNAc
# Summary of the method: as §1
# [3] = biological target: Fuc(a1-2)Gal(b1-4)GlcNAc(b1-3)GalNAc
# Summary of the method: as §1
# [4] = biological target: Fuc(a1-2)Gal(b1-4)[Fuc(a1-3)]GlcNAc(b1-2)[Fuc(a1-2)Gal(b1-4)[Fuc(a1-3)]GlcNAc(b1-4)]Man(a1-3)[Fuc(a1-2)Gal(b1-4)[Fuc(a1-3)]GlcNAc(b1-2)Man(a1-6)]Man(b1-4)GlcNAc(b1-4)GlcNAc
# Summary of the method: as §1
# [5] = biological target: Fuc(a1-2)Gal(b1-4)[Fuc(a1-3)]GlcNAc(b1-3)Gal(b1-4)[Fuc(a1-3)]GlcNAc(b1-3)Gal(b1-4)[Fuc(a1-3)]GlcNAc
# Summary of the method: as §1
# [6] = biological target: Fuc(a1-2)Gal6S(b1-4)Glc6S
# Summary of the method: as §1
# [7] = biological target: Fuc(a1-2)[Gal(a1-3)]Gal(b1-4)GlcNAc(b1-2)Man(a1-3)[Fuc(a1-2)[Gal(a1-3)]Gal(b1-4)GlcNAc(b1-2)Man(a1-6)]Man(b1-4)GlcNAc(b1-4)[Fuc(a1-6)]GlcNAc
# Summary of the method: as §1
# [8] = biological target: Gal(a1-3)Gal(b1-4)GlcNAc(b1-2)Man
# Summary of the method: as §1
# [9] = biological target: Gal(b1-3)GalNAc(a1-3)[Fuc(a1-2)]Gal(b1-4)GlcNAc
# Summary of the method: as §1
# Gal(b1-3)GalNAc(b1-3)Gal = biological target: Gal(b1-3)GalNAc(b1-3)Gal
# Summary of the method: as §1
# Gal(b1-3)GlcNAc = biological target: Gal(b1-3)GlcNAc
# Summary of the method: as §1
# [10] = biological target: Gal(b1-3)GlcNAc(b1-2)Man(a1-3)[GlcNAc(b1-4)][Gal(b1-3)GlcNAc(b1-2)Man(a1-6)]Man(b1-4)GlcNAc(b1-4)GlcNAc
# Summary of the method: as §1
# [11] = biological target: Gal(b1-3)[GlcNAc(b1-6)]GalNAc
# Summary of the method: as §1
# [12] = biological target: Gal(b1-4)GlcNAc(b1-2)Man(a1-3)[Gal(b1-4)GlcNAc(b1-2)Man(a1-6)][GlcNAc(b1-4)]Man(b1-4)GlcNAc(b1-4)[Fuc(a1-6)]GlcNAc
# Summary of the method: as §1
# [13] = biological target: Gal(b1-4)GlcNAc(b1-2)Man(a1-3)[Man(a1-6)]Man(b1-4)GlcNAc(b1-4)GlcNAc
# Summary of the method: as §1
# [14] = biological target: Gal(b1-4)GlcNAc(b1-3)Gal(b1-4)GlcNAc(b1-2)Man(a1-3)[Gal(b1-4)GlcNAc(b1-3)Gal(b1-4)GlcNAc(b1-2)Man(a1-6)]Man(b1-4)GlcNAc(b1-4)GlcNAc
# Summary of the method: as §1
# Gal(b1-6)Gal = biological target: Gal(b1-6)Gal
# Summary of the method: as §1
# [15] = biological target: Gal3S(b1-3)[Fuc(a1-4)]GlcNAc
# Summary of the method: as §1
# [16] = biological target: Gal3S(b1-4)[Fuc(a1-3)]GlcNAc
# Summary of the method: as §1
# Gal6S(b1-3)GlcNAc = biological target: Gal6S(b1-3)GlcNAc
# Summary of the method: as §1
# GalNAc4S6S(b1-4)GlcNAc = biological target: GalNAc4S6S(b1-4)GlcNAc
# Summary of the method: as §1
# GlcA(b1-6)Gal = biological target: GlcA(b1-6)Gal
# Summary of the method: as §1
# [17] = biological target: GlcNAc(a1-4)Gal(b1-4)GlcNAc
# Summary of the method: as §1
# [18] = biological target: GlcNAc(b1-2)Man(a1-3)[GlcNAc(b1-4)][GlcNAc(b1-2)Man(a1-6)]Man(b1-4)GlcNAc(b1-4)GlcNAc
# Summary of the method: as §1
# [19] = biological target: GlcNAc(b1-2)[GlcNAc(b1-4)]Man(a1-3)[GlcNAc(b1-2)Man(a1-6)]Man(b1-4)GlcNAc(b1-4)GlcNAc
# Summary of the method: as §1
# [20] = biological target: GlcNAc(b1-2)[GlcNAc(b1-4)]Man(a1-3)[GlcNAc(b1-4)][GlcNAc(b1-2)[GlcNAc(b1-6)]Man(a1-6)]Man(b1-4)GlcNAc(b1-4)GlcNAc
# Summary of the method: as §1
# GlcNAc(b1-3)Fuc = biological target: GlcNAc(b1-3)Fuc
# Summary of the method: as §1
# [21] = biological target: GlcNAc(b1-3)Gal(b1-3)GalNAc
# Summary of the method: as §1
# [22] = biological target: GlcNAc(b1-3)Gal(b1-4)GlcNAc(b1-3)Gal(b1-4)GlcNAc(b1-2)Man(a1-3)[GlcNAc(b1-3)Gal(b1-4)GlcNAc(b1-3)Gal(b1-4)GlcNAc(b1-2)Man(a1-6)]Man(b1-4)GlcNAc(b1-4)GlcNAc
# Summary of the method: as §1
# [23] = biological target: GlcNAc(b1-3)Gal(b1-4)GlcNAc(b1-3)Gal(b1-4)GlcNAc(b1-2)[GlcNAc(b1-3)Gal(b1-4)GlcNAc(b1-3)Gal(b1-4)GlcNAc(b1-6)]Man(a1-6)[GlcNAc(b1-3)Gal(b1-4)GlcNAc(b1-3)Gal(b1-4)GlcNAc(b1-2)Man(a1-3)]Man(b1-4)GlcNAc(b1-4)[Fuc(a1-6)]GlcNAc
# Summary of the method: as §1
binder,measurement,setting,value
"SAOUHSC 02783 (Staphylococcus aureus), Q5HD69 (protein) MIHSKKLTLGICLVLLIILIVGYVIMTKTNGRNAQIKDTFNQTLKLYPTKNLDDFYDKEGFRDQEFKKGDKGTWIVNSEMVIEPKGKDMETRGMVLYINRNTRTTKGYYFISEMTDDSNGRPKDDEKRYPVKMEHNKIIPTKPLPNDKLKKEIENFKFFVQYGNFKDINDYKDGDISYNPNVPSYSAKYQLNNDDYNVQQLRKRYDIPTKQAPKLLLKGDGDLKGSSVGSRSLEFTFVENKEENIYFTDSVQYTPSEDTRYESN",glycan array binding signal (z-score),[1],2.61
same,glycan array binding signal (z-score),[2],-0.248
same,glycan array binding signal (z-score),[3],0.108
same,glycan array binding signal (z-score),[4],4.52
same,glycan array binding signal (z-score),[5],-0.71
same,glycan array binding signal (z-score),[6],0.515
same,glycan array binding signal (z-score),[7],-1.39
same,glycan array binding signal (z-score),[8],-0.596
same,glycan array binding signal (z-score),[9],-1.73
same,glycan array binding signal (z-score),Gal(b1-3)GalNAc(b1-3)Gal,-0.932
same,glycan array binding signal (z-score),Gal(b1-3)GlcNAc,0.236
same,glycan array binding signal (z-score),[10],3.09
same,glycan array binding signal (z-score),[11],-0.308
same,glycan array binding signal (z-score),[12],-0.077
same,glycan array binding signal (z-score),[13],5.18
same,glycan array binding signal (z-score),[14],2.58
same,glycan array binding signal (z-score),Gal(b1-6)Gal,0.805
same,glycan array binding signal (z-score),[15],-0.32
same,glycan array binding signal (z-score),[16],-0.324
same,glycan array binding signal (z-score),Gal6S(b1-3)GlcNAc,-0.599
same,glycan array binding signal (z-score),GalNAc4S6S(b1-4)GlcNAc,-0.245
same,glycan array binding signal (z-score),GlcA(b1-6)Gal,2.83
same,glycan array binding signal (z-score),[17],-0.454
same,glycan array binding signal (z-score),[18],-0.821
same,glycan array binding signal (z-score),[19],1.11
same,glycan array binding signal (z-score),[20],-0.289
same,glycan array binding signal (z-score),GlcNAc(b1-3)Fuc,-0.235
same,glycan array binding signal (z-score),[21],-0.447
same,glycan array binding signal (z-score),[22],2.6
same,glycan array binding signal (z-score),[23],2.84
